Data as given in PubChem BioAssay AID1210 (NMMLSC, 2008).
Active and inactive are the calls of the source.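 How the source made its calls: active means blocks over 70% of labeled estradiol binding at 10 µM, or over a set limit at 100 nM; inactive means the rest.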

target: Estrogen receptor beta (Homo sapiens) (UniProt Q92731); assay: ERbeta ligand binders by competition, primary screen, cell-based, Cos7 ERbeta-GFP, flow cytometry (AID 1210); settings: fluorescent estrogen binding, at 10 µM, stronger effect = higher value;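 further: 0% = DMSO vehicle wells and 100% = complete loss of labeled estradiol signal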
Sequence (Q92731 whole entry, looked up): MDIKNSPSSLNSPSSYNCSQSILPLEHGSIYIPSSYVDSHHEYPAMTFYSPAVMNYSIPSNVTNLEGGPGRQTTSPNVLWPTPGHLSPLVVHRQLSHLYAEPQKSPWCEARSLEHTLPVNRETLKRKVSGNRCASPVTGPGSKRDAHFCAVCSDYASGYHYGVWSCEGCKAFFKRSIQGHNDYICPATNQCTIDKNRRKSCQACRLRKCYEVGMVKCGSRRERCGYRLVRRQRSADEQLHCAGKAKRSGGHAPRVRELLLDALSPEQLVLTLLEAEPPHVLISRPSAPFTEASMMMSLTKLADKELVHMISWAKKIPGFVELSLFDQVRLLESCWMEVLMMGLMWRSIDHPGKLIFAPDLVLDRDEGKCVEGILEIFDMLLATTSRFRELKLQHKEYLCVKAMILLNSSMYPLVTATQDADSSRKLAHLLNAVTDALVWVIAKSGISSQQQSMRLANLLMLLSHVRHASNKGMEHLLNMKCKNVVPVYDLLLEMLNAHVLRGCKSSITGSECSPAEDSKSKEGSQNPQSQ

inhibition, inactive:
COc1cccc(C2NCCc3cc(OC)c(OC)cc32)c1 (centres undefined) 15%
O=C(O)c1cc(-c2ccco2)nc2ccccc12 14%
CCOC(=O)Cc1cc(-c2ccc(O)cc2)nc2ccc3ccccc3c12 69%
O=C1CC(c2ccncc2)c2cc3c(cc2N1)OCCO3 (centres undefined) 14%
COc1cc2c(cc1OC)CC(C)(C)N(Cc1ccco1)C2 15%
COc1ccc(C2(CNCC(N)=O)CCCC2)cc1OC 7%
CC1(C)C=C(c2ccc(O)cc2)CC(C)(C)N1 43%
COc1cccc2c1NC(C(=O)O)C1CC=CC21 (centres undefined) 15%
CCOC(=O)c1c(N)sc2c1CC(C)(C)NC2(C)C 22%
CCOc1ccccc1-n1nnnc1SCC(=O)NC(=O)NCc1ccco1 32%
N#Cc1c2c(c(=O)n3c1[nH]c1ccccc13)CCCC2 13%
Nc1nc2c(s1)CCc1c-2cnn1-c1ccccc1 50%
CCOc1ccccc1-c1nc(-c2ccc(NC(=O)c3ccc(Br)o3)cc2)no1 37%
COC(=O)c1ccc(OCc2c(C)noc2C)cc1 0%
CC1CCCC(C)N1Cc1c(O)ccc2c3c(c(=O)oc12)CCC3 (centres undefined) 21%
CCCC1Nc2ccc(C(=O)O)cc2C2C=CCC12 (centres undefined) 44%
O=C(O)C1Nc2c(C(=O)N3CCOCC3)cccc2C2C=CCC12 (centres undefined) 45%
CCCc1c(C(=O)OCC)[nH]c2c1C(=O)CC(c1ccccc1)C2 (centres undefined) 39%
CC12CCCCC1(O)[N+](=O)C1=C(CCCC1)N2[O-] (centres undefined) 0%
CN(C)NC(=S)Nc1ccc2nc(-c3ccccn3)c(-c3ccccn3)nc2c1 25%
CCOc1ccc(NS(=O)(=O)c2ccc3c(c2)[C@H]2C=CC[C@H]2[C@@H](c2cccc([N+](=O)[O-])c2)N3)cc1 0%
O=C(Cc1ccc(S(=O)(=O)N2CCOCC2)s1)Nc1nc2c(s1)CCCC2 18%
Nc1ccc(-c2nc3ccc([N+](=O)[O-])cc3[nH]2)cc1 61%
CCOC(=O)c1ccc2c(c1)C1C=CCC1C(C(=O)O)N2 (centres undefined) 36%
CCOc1ccc(N=C2NC(=O)S/C2=C\c2ccc(OC)cc2)cc1 47%
O=C(O)c1ccc(Cl)c2c1C1C=CCC1C(c1ccccn1)N2 (centres undefined) 28%
COc1ccc(C2Nc3ccccc3C(=O)N2c2ccccc2)cc1CSc1ccccn1 (centres undefined) 60%
CCC1=NN2C(=N)/C(=C\c3ccc(SCc4ccco4)o3)C(=O)N=C2S1 35%
COc1cc(/C=N/N2CCN(C3c4ccccc4-c4ccccc43)CC2)cc(OC)c1O 12%
CCCOc1cc2oc(=O)c3c(c2cc1CC)CCCC3 20%
CCCSc1nc(C)c(-c2csc(C(C#N)=C3CCCC3)n2)cc1C#N 37%
Cc1noc(C)c1CSCC(=O)OCC(=O)Nc1sccc1C#N 5%
CN(/N=C/c1cccnc1)c1cnn(-c2ccc(F)c(Cl)c2)c(=O)c1Cl 20%
Cc1cc([N+](=O)[O-])c2c(c1C)C1C=CCC1C(c1ccccn1)N2 (centres undefined) 0%
CCOC(=O)N1CCc2[nH]c3ccc(C)cc3c2C1 9%
CCOc1cc2c(cc1OCC)C(C1CCCCC1)NCC2 (centres undefined) 12%
COc1cc(C2C3C(C)N(C)C(=O)N(C)C3N(C)C(=O)N2C)ccc1O (centres undefined) 12%
Nc1nc(-c2ccc3c(c2)NC(=O)CO3)cs1 70%
COc1ccc(C(N)CCc2ccc(C)o2)cc1 (centres undefined) 38%
